Reference: the supplement of paper PMC6089552
The campaign covered roughly 3,200 compounds. About 300 (9.4%) showed activity. For the sample, actives were picked, then their nearest neighbours and some compounds at random.

System: A673/TR/shEF
Experiment: cell viability (LOESS-normalised, relative to median of negative controls) (log2 ratio); higher = more viable cells (less compound effect), active = hit call of the paper (over 3 MAD below the median)
Conditions: treatment time: 72 h
Summary of the method: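 For three days, A673/TR/shEF Ewing sarcoma cells in 384-well plates (1,500 per well) were treated with library compounds at two or more concentrations or with DMSO controls, after doxycycline had been added or withheld 24 h beforehand to induce EWS-FLI1 shRNA knockdown. Viability was read by CellTiter-Glo luminescence on an Envision reader. The data were LOESS-corrected per plate, divided by the median of negative controls and log2-transformed.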

[1] = 0.25 µM, library screen: screen1, EWS-FLI1 expression: high (no doxycycline)
[2] = 0.25 µM, library screen: screen1, EWS-FLI1 expression: low (doxycycline-induced shRNA knockdown)
[3] = 0.25 µM, library screen: screen2, EWS-FLI1 expression: high (no doxycycline)
[4] = 0.25 µM, library screen: screen2, EWS-FLI1 expression: low (doxycycline-induced shRNA knockdown)
[5] = 2.5 µM, library screen: screen1, EWS-FLI1 expression: high (no doxycycline)
[6] = 2.5 µM, library screen: screen1, EWS-FLI1 expression: low (doxycycline-induced shRNA knockdown)
[7] = 2.5 µM, library screen: screen2, EWS-FLI1 expression: high (no doxycycline)
[8] = 2.5 µM, library screen: screen2, EWS-FLI1 expression: low (doxycycline-induced shRNA knockdown)

Measured: cell viability (log2)

C[n+]1c2cc(N)ccc2cc2ccc(N)cc21
active: [7] -0.404 | 25 µM, library screen: screen2, EWS-FLI1 expression: high (no doxycycline) -4.23 | 25 µM, library screen: screen2, EWS-FLI1 expression: low (doxycycline-induced shRNA knockdown) -2.18
inactive: 0.025 µM, library screen: screen2, EWS-FLI1 expression: high (no doxycycline) 0.0847 | 0.025 µM, library screen: screen2, EWS-FLI1 expression: low (doxycycline-induced shRNA knockdown) 0.099 | [1] 0.0872 | [2] 0.141 | [3] 0.0533 | [4] 0.0413 | [5] 0.0728 | [6] 0.101 | [8] -0.0252

CCCCN1CCC(COC(=O)c2cc(Cl)c(N)c3c2OCCO3)CC1
active: [3] -0.151
inactive: [4] -0.0248 | [7] 0.148 | [8] 0.108

CC[C@H](/C=C/[C@@H](C)[C@H]1CC[C@H]2[C@@H]3CCC4=CC(=O)CC[C@]4(C)[C@H]3CC[C@]12C)C(C)C
inactive: [1] 0.0678 | [2] 0.0569 | [5] 0.0668 | [6] -0.0817

COC(=O)[C@H]1[C@H]2C[C@H]3c4[nH]c5cc(OC)ccc5c4CCN3C[C@H]2C[C@@H](OC(=O)c2cc(OC)c(OC)c(OC)c2)[C@@H]1OC
inactive: [1] 0.121 | [2] 0.17 | [5] 0.195 | [6] 0.313

COc1ccc2c(c1)[C@@]1(C)CCC(=O)C[C@H]1CC2
inactive: [1] 0.0614 | [2] 0.0537 | [5] 0.105 | [6] 0.0269

Clc1ccc(C(c2ccc(Cl)cc2)n2cc[n+](CC(OCc3ccc(Cl)cc3Cl)c3ccc(Cl)cc3Cl)c2)cc1 (centres undefined)
inactive: [3] 0.138 | [4] 0.0728 | [7] 0.0573 | [8] 0.0822

NCCCCNS(=O)(=O)c1cccc2c(Cl)cccc12
inactive: [4] 0.0648 | [7] 0.0418 | [8] 0.0582
active: [3] -0.151

NCCCCCCNS(=O)(=O)c1cccc2c(Cl)cccc12
inactive: [1] 0.066 | [2] 0.0556 | [3] 0.156 | [4] 0.0625 | [5] 0.0432 | [6] 0.0443 | [7] 0.141 | [8] 0.102

COc1ccccc1N1CCN(CCCCNS(=O)(=O)c2cccc3c(N(C)C)cccc23)CC1
inactive: [3] 0.171 | [4] 0.0777 | [7] 0.0423 | [8] 0.0929

O=C(Oc1cc(O)c2c(c1)O[C@H](c1cc(O)c(OC(=O)c3cc(O)c(O)c(O)c3)c3c(O)c(=O)cc(C4Oc5cc(O)cc(O)c5C[C@H]4O)cc13)[C@H](O)C2)c1cc(O)c(O)c(O)c1 (some centres undefined)
inactive: [1] 0.0686 | [2] 0.0559 | [5] 0.0408 | [6] 0.0509

CC12CC[C@](C)(C(=O)O)CC1C1=CC(=O)[C@@H]3C4(C)CC[C@H](OC(=O)CCC(=O)O)C(C)(C)[C@@H]4CCC3(C)[C@]1(C)CC2 (some centres undefined)
inactive: [1] 0.0741 | [2] -0.061 | [5] 0.0857 | [6] -0.0474

CC(=O)OC1CCC2(C)C(CCC3C2CCC2(C)C3CC3OC4(CCC(C)CO4)C(C)C32)C1 (centres undefined)
inactive: [1] 0.0872 | [2] 0.0698 | [5] 0.151 | [6] 0.0624

CC(=O)OC1CCC2(C)C(CCC3C2CC(=O)C2(C)C3CC3OC4(CCC(C)CO4)C(C)C32)C1 (centres undefined)
inactive: [1] 0.0619 | [2] 0.0314 | [5] 0.0226 | [6] 0.0969

COc1ccc(/C=C/C(=O)O)cc1O
inactive: [1] 0.0659 | [2] -0.0174 | [5] 0.0725 | [6] 0.0415

CCCCC(=O)O[C@H]1CC[C@H]2[C@@H]3CCc4cc(O)ccc4[C@H]3CC[C@]12C
inactive: [1] 0.0993 | [2] -0.0254 | [5] 0.16 | [6] 0.0807

CCC(=O)O[C@H]1CC[C@H]2[C@@H]3CCc4cc(O)ccc4[C@H]3CC[C@]12C
inactive: [1] 0.0933 | [2] 0.137 | [5] 0.162 | [6] 0.0928

C[C@]12CC[C@@H]3c4ccc(O)cc4CC[C@H]3[C@@H]1CC[C@@H]2OC(=O)CCC1CCCC1
active: [1] -0.302
inactive: [2] 0.00213 | [5] 0.197 | [6] 0.299

CS(=O)(=O)Nc1ccc([N+](=O)[O-])cc1Oc1ccccc1
inactive: [1] 0.147 | [2] 0.0914 | [3] 0.0788 | [4] -0.000657 | [5] 0.123 | [6] 0.11 | [7] 0.101 | [8] 0.0459

O=[N+]([O-])c1ccc(Oc2ccc(Br)cc2)c(C(O)[P+](=O)O)c1 (centres undefined)
inactive: 0.025 µM, library screen: screen1, EWS-FLI1 expression: high (no doxycycline) 0.0442 | 0.025 µM, library screen: screen1, EWS-FLI1 expression: low (doxycycline-induced shRNA knockdown) 0.0701 | [1] 0.235 | [2] 0.0171 | [6] -0.0253 | 25 µM, library screen: screen1, EWS-FLI1 expression: low (doxycycline-induced shRNA knockdown) -0.0834
active: [5] -0.289 | 25 µM, library screen: screen1, EWS-FLI1 expression: high (no doxycycline) -0.404

O=C(NC(=S)Nc1ncc(Br)cc1Br)c1cccs1
inactive: [1] 0.112 | [2] -0.086 | [5] 0.132 | [6] 0.0575

COc1c(Cl)ccc(Cl)c1C(=O)O
inactive: [1] 0.0938 | [2] 0.128 | [5] 0.0992 | [6] 0.17
